Results on 20 molecules are retold here after PubChem BioAssay (NCI).

Holding throughout (assay): NCI-60 one-dose screen, 48 h (100 = growth as untreated, 0 = no growth, -100 = all killed)
What all share (conditions): 10 µM

Test [1] relates to BT-549 breast.
In test [2] the test system is MDA-MB-435 melanoma.
In test [3] the test system is SW-620 colon.
Test [4] has as its system MCF7 breast.
For test [5], the system named is HCT-116 colon.
The test system of test [6] is HCC-2998 colon.

The panel holds about 83,000 compounds, 20% with a hit somewhere; the sample as a whole holds those more often.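 Percent growth is the endpoint: 0 to 100 indicates growth inhibition (40 means 60% inhibition), 0 means no net growth, and negative values indicate cell death.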 Values without a mark were called inactive. Calls of active or inactive are those of the source. The calls were made as follows: active = growth percent below 10; inactive = the rest.

Take `COc1ccc(-c2nc(-c3nc4cc(Cl)c(Cl)cc4[nH]3)c3ccccn23)cc1`: the growth in test [1] was 71.9%; in test [2], 65.2%; in test [3], 79.6%; in test [4], 69.6%; in test [5], 24.8%; in test [6], 76.4%.

Take `COc1cc(C(=O)/C=C/c2cc(-c3cc(OC)c(OC)c(OC)c3)n[nH]2)cc(OC)c1OC`: the growth was -79% (active) in test [1]; -51.8% (active) in test [2]; -71.8% (active) in test [3]; 3.65% (active) in test [4]; -93.6% (active) in test [5].

As to `COc1cc(/C=C\c2cc(OC)c(OC)c(OC)c2)cc(NS(=O)(=O)c2ccc(Cl)cc2)c1OC`, the growth in test [1] was 40.6%; in test [2], -39.1% (active); in test [3], 30.4%; in test [4], 26.5%; in test [5] it was 14.7%; in test [6] it was 18.6%.

`COc1cccc(Cn2c(-c3nonc3N)nc3ccccc32)c1`: the growth is 47.9% in test [1]; -73.9% (active) in test [2]; 14.4% in test [3]; 15.5% in test [4]; 18.3% in test [5]; 23.7% in test [6].

Take `O=C1/C(=C\c2ccc(Cl)cc2)CN(C(=S)Nc2ccccc2)C/C1=C\c1ccc(Cl)cc1`: the growth in test [1] is -66.6% (active); in test [2], -82.1% (active); in test [3] it was -84.9% (active); in test [4], -83.9% (active); in test [5], -62.8% (active); in test [6], -89% (active).

Take `CN(C)C(=S)N/N=C\C=N/NC(=S)N(C)C`: the growth in test [1] is 81%; in test [2] it was 67%; in test [3] it was 64.1%; in test [4] it was 12%; in test [5], 0.438% (active); in test [6], 80.4%.

`c1ccc(CNc2ncnc3scc(-c4cccs4)c23)nc1`: the growth was 63.7% in test [1]; 63.7% in test [2]; 86.1% in test [3]; 67.1% in test [4]; 66.5% in test [5]; 106% in test [6].

Take `O=C(Nc1ccc(CN2CCc3nc4cc(O)c(O)cc4cc32)cc1)c1ccc(Cl)c(Cl)c1`: the growth in test [1] is 101%; in test [2], 100%; in test [3], 97.2%; in test [4], 93.7%; in test [5] it was 100%; in test [6], 112%.

As for `Clc1cccc(-c2nc(-c3cccs3)no2)c1`, the growth is 111% in test [1]; 111% in test [2]; 106% in test [3]; 36.8% in test [4]; 92.4% in test [5]; 32.9% in test [6].

For the molecule `CC(=O)O[C@]1(C)CC[C@H]2[C@H](CNCCc3ccc(Cl)cc3)C(=O)O[C@@H]2C2=C(C)C(=O)C[C@H]21`, the growth is 108% in test [1]; 88% in test [2]; 82% in test [3]; 68.4% in test [4]; 83.9% in test [5]; 94.6% in test [6].

On to `CCC(=O)N1C/C(=C/c2ccc(Br)cc2)C(=O)/C(=C/c2ccc(Br)cc2)C1`, for which the growth in test [1] was -48.4% (active); in test [2], -63% (active); in test [3], -64.2% (active); in test [4], -16.1% (active); in test [5] it was -88.4% (active); in test [6], -85.9% (active).

For `COc1cc2cc3c(nc2cc1OC)CCN3Cc1ccc(NC(=O)c2ccc(Cl)c(C(F)(F)F)c2)cc1`, the growth in test [1] is 112%; in test [2], 95.6%; in test [3] it was 114%; in test [4], 15%; in test [5], 93.4%; in test [6], 91.2%.

For `COc1ccc(/C=C2/CN(CCC#N)C/C(=C\c3ccc(OC)cc3)C2=O)cc1`, the growth in test [1] is 5.02% (active); in test [2], -30% (active); in test [3], -37.2% (active); in test [4], 10.4%; in test [5], -68.2% (active); in test [6], -82.3% (active).

For the molecule `CCC(=O)N1C/C(=C/c2ccc(Cl)cc2)C(=O)/C(=C/c2ccc(Cl)cc2)C1`, the growth in test [1] is -18.7% (active); in test [2], -58.6% (active); in test [3], -63.6% (active); in test [4], -77.9% (active); in test [5], -85.4% (active); in test [6] it was -89.3% (active).

For `CCN(CC)CCOc1nc2ccccc2c2c1-c1ccc(OC)cc1C2=O`, the growth is 60.8% in test [1]; -6.62% (active) in test [2]; -13.3% (active) in test [3]; 0.376% (active) in test [4]; -93% (active) in test [5]; 14.8% in test [6].

Regarding `COc1ccc(Nc2ncnc3c2c(SC)nn3-c2ccccc2)cc1`, the growth in test [1] is 96.5%; in test [2], 97.8%; in test [3], 103%; in test [4], 103%; in test [5], 89.2%; in test [6], 103%.

Turning to `O=C1/C(=C\c2ccc(Cl)cc2)CN(C(=O)c2ccccc2)C/C1=C\c1ccc(Cl)cc1`, the growth is 19.8% in test [1]; -18.1% (active) in test [2]; -33.8% (active) in test [3]; 2.9% (active) in test [4]; -48.2% (active) in test [5]; -71.8% (active) in test [6].

Consider `O=C1OCC2=C1C(c1cccc(Cl)c1)c1cc3c(cc1N2CCO)CCC3` (stereo not drawn), for which the growth in test [1] was 8.33% (active); in test [2], -49.5% (active); in test [3], 16%; in test [4], 14.1%; in test [5], 2.02% (active).

`C#Cc1ccc(-n2c(/C=C/c3ccc(C(F)(F)F)cc3)nc3ncccc3c2=O)cc1`: the growth in test [1] is 24.8%; in test [2] it was 6.06% (active); in test [3], -12.3% (active); in test [4], 14.9%; in test [5] it was 1.75% (active); in test [6], 18.7%.

For the molecule `CC/C(=C(/c1ccc(OCCN(C)C)cc1)c1ccc(OC(=O)CCCCCCCCC(=O)c2c(C)[nH]c(/C=C3\N=C(c4ccc[nH]4)C=C3OC)c2C)cc1)c1ccccc1`, the growth is 69.2% in test [1]; 52.8% in test [2]; 53.8% in test [3]; -2.49% (active) in test [4]; 21.6% in test [5]; 100% in test [6].
